# Experimental data: paper PMC12820563, “FoxP3 forms a head-to-head dimer in vivo and stabilizes its multimerization on adjacent microsatellites”
# Whole data set: some 16,000 sequences, median “rpm ratio (pull-down/input)” near 0.94, cut for the highest 2% near 1.7. The entries come from a sample that favours the highest values as a whole.
# Molecular target: T1, MBP-FoxP1dN (Mus musculus, UniProt P58462 326-579)
# T1 sequence: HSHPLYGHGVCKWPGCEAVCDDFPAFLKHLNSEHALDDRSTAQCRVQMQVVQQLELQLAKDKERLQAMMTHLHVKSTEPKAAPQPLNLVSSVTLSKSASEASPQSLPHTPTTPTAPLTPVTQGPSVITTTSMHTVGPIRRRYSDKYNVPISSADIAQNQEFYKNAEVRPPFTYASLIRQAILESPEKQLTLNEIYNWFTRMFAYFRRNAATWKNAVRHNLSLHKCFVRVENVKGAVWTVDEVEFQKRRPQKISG
# Assay: PD-seq (MBP pull-down with sequencing); 20 mM Tris-HCl pH 7.5, 100 mM NaCl, 1.5 mM MgCl2, 0.4 uM protein, 0.1 uM dsDNA library, 30 min, room temperature, amylose pull-down; high values mean tight binding
# Settings: protein: recombinant; tags: His6-MBP; chain copies: 2; dsDNA, one strand shown
# In short: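 His6-MBP-tagged mouse FoxP3 or FoxP1 fragment lacking the N-terminus, expressed in E. coli, was mixed at 0.4 µM with 0.1 µM Klenow-filled double-stranded degenerate DNA library. Incubation was 30 min at room temperature in Tris pH 7.5 buffer with NaCl and MgCl2. Complexes were caught on amylose resin and washed three times; DNA was released with proteinase K, PCR-barcoded and Illumina-sequenced. Binding is reads-per-million enrichment, pull-down over input, with replicates pooled.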
row,Sequence,binding signal
1,GATGATTGTTCTCCCAGCTGATGAATTAATATTGTCGAGTAAACAAATTTTCCTAATCTTTCTGTTCAAGCGCCATCTAC,2.15 RPM ratio (pull-down/input)
2,GATGATTGTTCTCCCAGCTGATGAATTTTTACCATCGAGTAAACAAATTTTCCTAATCTTTCTGTTCAAGCGCCATCTAC,1.01 RPM ratio (pull-down/input)
3,GATGATTGTTCTCCCAGCTGATGAATTGTCATATTCGAGTAAACAAATTTTCCTAATCTTTCTGTTCAAGCGCCATCTAC,1.17 RPM ratio (pull-down/input)
4,GATGATTGTTCTCCCAGCTGATGAATTTCTTGCATCGAGTAAACAAATTTTCCTAATCTTTCTGTTCAAGCGCCATCTAC,1.27 RPM ratio (pull-down/input)
5,GATGATTGTTCTCCCAGCTGATGAATTCGTATTGTCGAGTAAACAAATTTTCCTAATCTTTCTGTTCAAGCGCCATCTAC,2.07 RPM ratio (pull-down/input)
6,GATGATTGTTCTCCCAGCTGATGAATTGCATCATTCGAGTAAACAAATTTTCCTAATCTTTCTGTTCAAGCGCCATCTAC,1.84 RPM ratio (pull-down/input)
7,GATGATTGTTCTCCCAGCTGATGAATTTTGCGCGTCGAGTAAACAAATTTTCCTAATCTTTCTGTTCAAGCGCCATCTAC,1.04 RPM ratio (pull-down/input)
8,GATGATTGTTCTCCCAGCTGATGAATTCCGCCTATCGAGTAAACAAATTTTCCTAATCTTTCTGTTCAAGCGCCATCTAC,0.791 RPM ratio (pull-down/input)
9,GATGATTGTTCTCCCAGCTGATGAATTCAACTCGTCGAGTAAACAAATTTTCCTAATCTTTCTGTTCAAGCGCCATCTAC,0.869 RPM ratio (pull-down/input)
10,GATGATTGTTCTCCCAGCTGATGAATTTACCCTCTCGAGTAAACAAATTTTCCTAATCTTTCTGTTCAAGCGCCATCTAC,1.06 RPM ratio (pull-down/input)
11,GATGATTGTTCTCCCAGCTGATGAATTGAAAAAATCGAGTAAACAAATTTTCCTAATCTTTCTGTTCAAGCGCCATCTAC,1.03 RPM ratio (pull-down/input)
12,GATGATTGTTCTCCCAGCTGATGAATTTGGTATGTCGAGTAAACAAATTTTCCTAATCTTTCTGTTCAAGCGCCATCTAC,0.971 RPM ratio (pull-down/input)
13,GATGATTGTTCTCCCAGCTGATGAATTTGTTGCTTCGAGTAAACAAATTTTCCTAATCTTTCTGTTCAAGCGCCATCTAC,1.54 RPM ratio (pull-down/input)
14,GATGATTGTTCTCCCAGCTGATGAATTCGCACAATCGAGTAAACAAATTTTCCTAATCTTTCTGTTCAAGCGCCATCTAC,1.15 RPM ratio (pull-down/input)
15,GATGATTGTTCTCCCAGCTGATGAATTTCTGTGTTCGAGTAAACAAATTTTCCTAATCTTTCTGTTCAAGCGCCATCTAC,1.23 RPM ratio (pull-down/input)
16,GATGATTGTTCTCCCAGCTGATGAATTCATGTTGTCGAGTAAACAAATTTTCCTAATCTTTCTGTTCAAGCGCCATCTAC,2.26 RPM ratio (pull-down/input)
17,GATGATTGTTCTCCCAGCTGATGAATTCCATGTGTCGAGTAAACAAATTTTCCTAATCTTTCTGTTCAAGCGCCATCTAC,0.939 RPM ratio (pull-down/input)
18,GATGATTGTTCTCCCAGCTGATGAATTTGCTGTGTCGAGTAAACAAATTTTCCTAATCTTTCTGTTCAAGCGCCATCTAC,1.14 RPM ratio (pull-down/input)
19,GATGATTGTTCTCCCAGCTGATGAATTTAGATGATCGAGTAAACAAATTTTCCTAATCTTTCTGTTCAAGCGCCATCTAC,1.11 RPM ratio (pull-down/input)
20,GATGATTGTTCTCCCAGCTGATGAATTCGATTCTTCGAGTAAACAAATTTTCCTAATCTTTCTGTTCAAGCGCCATCTAC,0.855 RPM ratio (pull-down/input)
21,GATGATTGTTCTCCCAGCTGATGAATTTTTGTATTCGAGTAAACAAATTTTCCTAATCTTTCTGTTCAAGCGCCATCTAC,1.8 RPM ratio (pull-down/input)

row,Sequence,binding signal
1,GATGATTGTTCTCCCAGCTGATGAATTATATTGATCGAGTAAACAAATTTTCCTAATCTTTCTGTTCAAGCGCCATCTAC,2.09 RPM ratio (pull-down/input)
2,GATGATTGTTCTCCCAGCTGATGAATTTAGCTCCTCGAGTAAACAAATTTTCCTAATCTTTCTGTTCAAGCGCCATCTAC,0.946 RPM ratio (pull-down/input)
3,GATGATTGTTCTCCCAGCTGATGAATTAACGCTGTCGAGTAAACAAATTTTCCTAATCTTTCTGTTCAAGCGCCATCTAC,0.97 RPM ratio (pull-down/input)
4,GATGATTGTTCTCCCAGCTGATGAATTGACAGTTTCGAGTAAACAAATTTTCCTAATCTTTCTGTTCAAGCGCCATCTAC,1.26 RPM ratio (pull-down/input)
5,GATGATTGTTCTCCCAGCTGATGAATTCTGTTGATCGAGTAAACAAATTTTCCTAATCTTTCTGTTCAAGCGCCATCTAC,2.26 RPM ratio (pull-down/input)
6,GATGATTGTTCTCCCAGCTGATGAATTGTTTGGTTCGAGTAAACAAATTTTCCTAATCTTTCTGTTCAAGCGCCATCTAC,1.81 RPM ratio (pull-down/input)
7,GATGATTGTTCTCCCAGCTGATGAATTTTTGCTGTCGAGTAAACAAATTTTCCTAATCTTTCTGTTCAAGCGCCATCTAC,1.59 RPM ratio (pull-down/input)
8,GATGATTGTTCTCCCAGCTGATGAATTATTCTTGTCGAGTAAACAAATTTTCCTAATCTTTCTGTTCAAGCGCCATCTAC,1.16 RPM ratio (pull-down/input)
9,GATGATTGTTCTCCCAGCTGATGAATTCGTGTATTCGAGTAAACAAATTTTCCTAATCTTTCTGTTCAAGCGCCATCTAC,1.35 RPM ratio (pull-down/input)
10,GATGATTGTTCTCCCAGCTGATGAATTGTGATGCTCGAGTAAACAAATTTTCCTAATCTTTCTGTTCAAGCGCCATCTAC,1.54 RPM ratio (pull-down/input)
11,GATGATTGTTCTCCCAGCTGATGAATTCAGGGCTTCGAGTAAACAAATTTTCCTAATCTTTCTGTTCAAGCGCCATCTAC,0.881 RPM ratio (pull-down/input)
12,GATGATTGTTCTCCCAGCTGATGAATTACTTTGCTCGAGTAAACAAATTTTCCTAATCTTTCTGTTCAAGCGCCATCTAC,1.02 RPM ratio (pull-down/input)
13,GATGATTGTTCTCCCAGCTGATGAATTACTAACATCGAGTAAACAAATTTTCCTAATCTTTCTGTTCAAGCGCCATCTAC,1.77 RPM ratio (pull-down/input)
14,GATGATTGTTCTCCCAGCTGATGAATTTCTGTAATCGAGTAAACAAATTTTCCTAATCTTTCTGTTCAAGCGCCATCTAC,1.49 RPM ratio (pull-down/input)
15,GATGATTGTTCTCCCAGCTGATGAATTTGATTGATCGAGTAAACAAATTTTCCTAATCTTTCTGTTCAAGCGCCATCTAC,1.1 RPM ratio (pull-down/input)
16,GATGATTGTTCTCCCAGCTGATGAATTTTACGTATCGAGTAAACAAATTTTCCTAATCTTTCTGTTCAAGCGCCATCTAC,0.962 RPM ratio (pull-down/input)
17,GATGATTGTTCTCCCAGCTGATGAATTTGGTATATCGAGTAAACAAATTTTCCTAATCTTTCTGTTCAAGCGCCATCTAC,1.23 RPM ratio (pull-down/input)
18,GATGATTGTTCTCCCAGCTGATGAATTGATGATGTCGAGTAAACAAATTTTCCTAATCTTTCTGTTCAAGCGCCATCTAC,1.39 RPM ratio (pull-down/input)
19,GATGATTGTTCTCCCAGCTGATGAATTTTGGATGTCGAGTAAACAAATTTTCCTAATCTTTCTGTTCAAGCGCCATCTAC,0.849 RPM ratio (pull-down/input)
20,GATGATTGTTCTCCCAGCTGATGAATTAGTCTGGTCGAGTAAACAAATTTTCCTAATCTTTCTGTTCAAGCGCCATCTAC,0.822 RPM ratio (pull-down/input)
21,GATGATTGTTCTCCCAGCTGATGAATTTTTTTGCTCGAGTAAACAAATTTTCCTAATCTTTCTGTTCAAGCGCCATCTAC,0.948 RPM ratio (pull-down/input)

row,Sequence,binding signal
1,GATGATTGTTCTCCCAGCTGATGAATTAAGTCCTTCGAGTAAACAAATTTTCCTAATCTTTCTGTTCAAGCGCCATCTAC,0.887 RPM ratio (pull-down/input)
2,GATGATTGTTCTCCCAGCTGATGAATTACCAATATCGAGTAAACAAATTTTCCTAATCTTTCTGTTCAAGCGCCATCTAC,1.79 RPM ratio (pull-down/input)
3,GATGATTGTTCTCCCAGCTGATGAATTACTAAAATCGAGTAAACAAATTTTCCTAATCTTTCTGTTCAAGCGCCATCTAC,1.34 RPM ratio (pull-down/input)
4,GATGATTGTTCTCCCAGCTGATGAATTACTTTATTCGAGTAAACAAATTTTCCTAATCTTTCTGTTCAAGCGCCATCTAC,1.15 RPM ratio (pull-down/input)
5,GATGATTGTTCTCCCAGCTGATGAATTCTTTTATTCGAGTAAACAAATTTTCCTAATCTTTCTGTTCAAGCGCCATCTAC,1.13 RPM ratio (pull-down/input)
6,GATGATTGTTCTCCCAGCTGATGAATTGATTGTATCGAGTAAACAAATTTTCCTAATCTTTCTGTTCAAGCGCCATCTAC,1.54 RPM ratio (pull-down/input)
7,GATGATTGTTCTCCCAGCTGATGAATTAGTATTATCGAGTAAACAAATTTTCCTAATCTTTCTGTTCAAGCGCCATCTAC,1.75 RPM ratio (pull-down/input)
8,GATGATTGTTCTCCCAGCTGATGAATTGCCGTCGTCGAGTAAACAAATTTTCCTAATCTTTCTGTTCAAGCGCCATCTAC,0.968 RPM ratio (pull-down/input)
9,GATGATTGTTCTCCCAGCTGATGAATTTGGGTAATCGAGTAAACAAATTTTCCTAATCTTTCTGTTCAAGCGCCATCTAC,1.27 RPM ratio (pull-down/input)
10,GATGATTGTTCTCCCAGCTGATGAATTGTTGTGGTCGAGTAAACAAATTTTCCTAATCTTTCTGTTCAAGCGCCATCTAC,2.1 RPM ratio (pull-down/input)
11,GATGATTGTTCTCCCAGCTGATGAATTGGTTTGGTCGAGTAAACAAATTTTCCTAATCTTTCTGTTCAAGCGCCATCTAC,0.947 RPM ratio (pull-down/input)
12,GATGATTGTTCTCCCAGCTGATGAATTCGTGTTTTCGAGTAAACAAATTTTCCTAATCTTTCTGTTCAAGCGCCATCTAC,2.29 RPM ratio (pull-down/input)
13,GATGATTGTTCTCCCAGCTGATGAATTCGTCGTGTCGAGTAAACAAATTTTCCTAATCTTTCTGTTCAAGCGCCATCTAC,0.922 RPM ratio (pull-down/input)
14,GATGATTGTTCTCCCAGCTGATGAATTATGTCGCTCGAGTAAACAAATTTTCCTAATCTTTCTGTTCAAGCGCCATCTAC,1.01 RPM ratio (pull-down/input)
15,GATGATTGTTCTCCCAGCTGATGAATTATATTTATCGAGTAAACAAATTTTCCTAATCTTTCTGTTCAAGCGCCATCTAC,2.43 RPM ratio (pull-down/input)
16,GATGATTGTTCTCCCAGCTGATGAATTCTTTATGTCGAGTAAACAAATTTTCCTAATCTTTCTGTTCAAGCGCCATCTAC,1.04 RPM ratio (pull-down/input)
17,GATGATTGTTCTCCCAGCTGATGAATTACCAAAATCGAGTAAACAAATTTTCCTAATCTTTCTGTTCAAGCGCCATCTAC,1.3 RPM ratio (pull-down/input)
18,GATGATTGTTCTCCCAGCTGATGAATTGTTTTCTTCGAGTAAACAAATTTTCCTAATCTTTCTGTTCAAGCGCCATCTAC,2.03 RPM ratio (pull-down/input)
19,GATGATTGTTCTCCCAGCTGATGAATTTCAAATATCGAGTAAACAAATTTTCCTAATCTTTCTGTTCAAGCGCCATCTAC,0.914 RPM ratio (pull-down/input)
20,GATGATTGTTCTCCCAGCTGATGAATTTCTATTTTCGAGTAAACAAATTTTCCTAATCTTTCTGTTCAAGCGCCATCTAC,2.01 RPM ratio (pull-down/input)
21,GATGATTGTTCTCCCAGCTGATGAATTCTAATCCTCGAGTAAACAAATTTTCCTAATCTTTCTGTTCAAGCGCCATCTAC,0.781 RPM ratio (pull-down/input)
